High-throughput results from PubChem BioAssay.
KDM5B inh – blocks human KDM5B histone demethylase activity; Q9UGL1; Potency, µM (highest dose often 57.7 µM), actives largely listed as inhibitors; KDM5B demethylase, FDH-coupled NADH fluorescence (FDH is formaldehyde dehydrogenase); 220,000 tested, 2.6% active; further: potency means the concentration at half of the fitted maximal effect; 0% is about no effect; nearly all actives have a fitted effect of over 70% in size
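Coupled FDH/NAD⁺ fluorescence readout. KDM5BΔAP 200 nM final; compound titration, 10 min RT preincubation; substrate mix 12.5 µM H3K4me3, 25 µM 2-OG, 50 µM Fe(II), 100 µM ascorbate, 0.25 mM NAD⁺, 0.25 U/mL FDH; ΔRFU over 30 min.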
SNCA viab count – cell viability loss counter-screen | AID 1671193 | 150,000 tested, 0.12% active | Potency, µM (doses to about 57.1 µM), without a hit: top-dose activity change, negative = cytotoxicity, most hits filed as cytotoxic | HEK-293-SNCA-luc viability, GF-AFC fluorescence, 24 h;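 further: potency means the concentration at half of the fitted maximal effect; 0% = DMSO-treated cells and -100% = medium-only wells without cells; nearly all actives have a fitted effect of over 30% in size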
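Cytotoxicity counterscreen: after 24 h compound treatment of genome-edited SNCA-luciferase HEK-293 cells, live-cell protease substrate GF-AFC read by fluorescence after 30 min; activity scaled between DMSO (0%) and medium-only (-100%), curves Hill-fitted.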
IP6K1 inhibitor – blocks human inositol hexakisphosphate kinase 1; 140,000 tested, 0.81% active; IP6K1 kinase, ADP-Glo luminescence, 2 h; hits give low values; activity change, % (series mostly up to about 58 µM); AID 1645851; in the data active means activity change below about -25%; further: on the % scale 0 is the no-effect control and ±100 the full control effect
Target sequence (Q92551 whole entry, looked up): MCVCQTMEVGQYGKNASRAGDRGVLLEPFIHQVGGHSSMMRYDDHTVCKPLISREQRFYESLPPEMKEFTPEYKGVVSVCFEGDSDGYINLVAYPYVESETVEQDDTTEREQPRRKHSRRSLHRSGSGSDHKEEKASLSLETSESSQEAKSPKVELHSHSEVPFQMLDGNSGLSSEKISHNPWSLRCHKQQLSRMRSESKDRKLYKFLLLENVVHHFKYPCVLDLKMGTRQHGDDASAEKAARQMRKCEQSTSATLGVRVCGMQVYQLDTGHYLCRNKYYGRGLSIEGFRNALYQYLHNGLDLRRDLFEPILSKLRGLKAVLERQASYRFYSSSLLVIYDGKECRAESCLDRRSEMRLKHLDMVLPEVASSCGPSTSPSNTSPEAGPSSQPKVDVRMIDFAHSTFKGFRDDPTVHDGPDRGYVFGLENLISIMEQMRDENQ
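ADP-Glo luminescence measures ADP made by human IP6K1 during a 2 h RT reaction with ATP/IP6 (mix at 1.3 mM/130 uM); top library doses 57.5 and 19.1 uM final.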
SNCA expr inhib – inhibitors of alpha-synuclein (SNCA) gene expression. HEK-293 SNCA-luciferase knock-in, luminescence, 24 h. 140,000 tested, 0.17% active. Potency, µM (top dose mostly 57.2 µM), without a hit: at the highest dose activity change, negative = inhibition, usual class: inhibitors. AID 1671194;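 further: potency means the concentration at half of the fitted maximal effect; plate controls were DMSO cells for no effect and cell-free wells for full effect; nearly all actives have a fitted effect of over 45% in size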
* marks the source's active call; other numbers are inactive results; i = inactive; ? = inconclusive; nt = no result shown; [ ] = another dose, or the depositor's remark. Compounds with a hit are over-represented: about 3% of the library has one in this group of screens. Unless noted, the call rests on the fitted dose curve; in most records, active means well fitted curve in the direction sought with a large enough effect; inconclusive means small, poorly fitted or top-dose-only effect, or another doubt; inactive means no such curve, though single readings can be large; an effect the other way counts as inactive or inconclusive.

SMILES	KDM5B inh	SNCA viab count	IP6K1 inhibitor	SNCA expr inhib
CN1CCN(C(=O)c2cccc3c2NCCC3)CC12CCNC(=O)CC2 (stereo not drawn)	25µM*	6%	12	-9%
CCN(CC)CCNC(=O)NC(=O)c1ccccc1	i	nt	nt	nt
CS(=O)(=O)c1oc(-c2ccc(F)cc2)nc1S(=O)(=O)c1ccc(Cl)cc1	i	-6%	-10	9%
O=C(c1nc(-c2ccc(F)cc2)c2ccccn12)N1CCN(c2ncccn2)CC1	28µM*	4%	8	2%
O=c1c2c(n(Cc3cccnc3)n1-c1ccccc1)CN(Cc1ccccc1Cl)CC2	?	?	7	?
Cc1noc(C)c1-c1cc2c(cc(C)n2CCN(C)C)c(-c2cccnc2)n1	32µM*	-15%[87.6 µM]	-3	67%[87.6 µM]
COc1ccccc1Nc1ccnc(N2CCCC(C(=O)NCc3ccc(F)c(F)c3)C2)n1 (stereo not drawn)	nt	-19%[12.5 µM]	11	-18%
C(=N\N=C1c2ccccc2-c2ccccc21)/c1cccnc1	i	nt	nt	nt
Cn1ccc2c(C(=O)NCCc3cnc[nH]3)nc(-c3cccnc3)cc21	i	-11%[87.6 µM]	-16	-9%[87.6 µM]
CCOCC(=O)N1CCC(O)(c2ccccc2)[C@H](N2CCCC2)C1 (stereo partly drawn)	10µM*	0%	17	16%
c1coc(-c2nc3nccc(-c4ccc5c(c4)OCCCO5)n3n2)c1	28µM*	-3%	-10	?
Cc1ccccc1CN1Cc2nc(-c3c(C)noc3C)ccc2OCC1=O	35µM*	4%[87.6 µM]	-7	18%[87.6 µM]
CN1CCOc2c(C(=O)NCCC(N)=O)cc(-c3ccccc3)cc21	35µM*	-13%[87.6 µM]	-10	8%[87.6 µM]
COc1ccc2[nH]c(C(=O)NCCC(=O)Nc3ccc4c(c3)OCCO4)cc2c1OC	i	nt	nt	nt
Cn1ncc2c(C(=O)NCc3cccc(F)c3)cc(-c3ccc(C(F)(F)F)cc3)nc21	nt	nt	-8	nt
COc1ccc2cc(C(=O)N3CCc4nn(C)c(=O)n4CC3)[nH]c2c1	25µM*	?	-5	22%
COc1ccc(OC)c(NC(=O)CSC2=Nc3ccccc3C3=NC(CC(=O)NCc4ccco4)C(=O)N23)c1 (stereo not drawn)	i	2%	-25*	-27%
c1ccc(CN2CCNc3cnc(-c4ccc(N5CCOCC5)cc4)cc3C2)cc1	35µM*	?	0	?
COc1ccc(-c2ccc3nnc(CNC(=O)c4cccc(C#N)c4)n3n2)cc1	28µM*	-8%	15	7%
COCc1nnc2n1CCC(NC(=O)Cc1c[nH]c3ccccc13)CC2 (stereo not drawn)	i	-6%	2	4%
Cn1cccc1CN1CCC2(COc3ccccc3C(=O)N2)C1 (stereo not drawn)	?	-4%[87.6 µM]	6	-16%[87.6 µM]
COc1cccc(CCNC(=O)c2c(C)noc2-c2ccc(OC(F)(F)F)cc2)c1	i	?	7	16%
c1ccc(OCC2CN(Cc3ccc4[nH]ccc4c3)CC23CN(c2ccccc2)C3)cc1 (stereo not drawn)	?	?	-1	20µM*
COC(=O)CO[C@@H]1CO[C@H]2[C@@H]1OC[C@@H]2NC(=S)Nc1cc(C)cc(C)c1	28µM*	7%[87.6 µM]	24	16%[87.6 µM]
COc1ccccc1-c1cc(-c2ccsc2)c2onc(C)c2n1	28µM*	4%[87.6 µM]	-9	-1%[87.6 µM]
SMILES	KDM5B inh	SNCA viab count	IP6K1 inhibitor	SNCA expr inhib
CC(Cc1ccncc1)Nc1nccc(-c2cnn(-c3ccccc3)c2)n1 (stereo not drawn)	32µM*	-16%	0	2%
COC(=O)CNC(=O)C1CCCN(c2nc3ncccc3o2)C1 (stereo not drawn)	28µM*	4%[87.6 µM]	9	-10%[87.6 µM]
C[C@]12CC[C@H](O)CC1=CCC[C@@H]2OC(=O)Nc1ccccc1	nt	nt	19	nt
COc1ccc(-c2cc(C(=O)Nc3cccc(F)c3)c3cnn(C)c3n2)cc1	nt	nt	7	nt
Cc1ccc(S(=O)(=O)c2nnn3c2nc(N2CCOCC2)c2ccccc23)cc1C	79µM*	6%	15	4%
N#Cc1ccc(CNCc2ccc(CN3CCCC3)cc2)cc1	i	nt	nt	nt
COc1ccc(-c2ncc(CN3CCOC(c4cccnc4)C3)cn2)cc1 (stereo not drawn)	22µM*	-3%	5	5%
CN(C)c1ccc(C(=O)NC2CCN(c3cc(-c4ccccc4)[nH]n3)C2)cc1 (stereo not drawn)	14µM*	3%	3	-19%
O=C(c1ccc2nnc(-c3ccc(F)cc3)n2c1)N1CCOCC1	i	5%	7	-15%
Cc1cccc(C(=O)NCc2ccc(C)s2)n1	i	nt	nt	nt
CCc1nc(N2CCOCC2)ncc1C(=O)O	25µM*	3%	-21	-2%
O=C(c1ccc2nc(-c3ccccc3)cn2c1)N1C[C@@H]2CCC[C@H]1C2	22µM*	-19%	12	178%
O=C(NCc1ccc2c(c1)OCO2)c1nc(-c2ccc(F)cc2)c2cnccn12	?	10%	0	-2%
COCCCNC(=O)c1ccc2c(c1)n(Cc1ccccc1)c(=O)c1ccnn12	?	-14%	1	-2%
Cc1cccc(-n2c(=O)c3ccccc3n(Cc3ccccc3C#N)c2=O)c1	i	?	-4	5%
C#CCNC(=O)c1nc(-c2ccc(Cl)cc2)c2ccccn12	32µM*	-3%[87.6 µM]	11	116%[87.6 µM]
O=C(NC1CCCCCC1)C1CC(=O)N(c2n[nH]c3cccc(F)c23)C1 (stereo not drawn)	32µM*	7%	-6	-20%
O=C(c1ccc(-c2ccc(N3CCCCCC3)nc2)cc1)N1CCCC1	25µM*	-24%	2	-17%
Cc1cccc(OCC(=O)N[C@@H]2CN(c3ncccn3)C[C@H]2CN(C)C)c1	22µM*	-11%	26	1%
OCC1CN(c2ncccn2)CC12CCN(Cc1cccc(Cl)c1F)CC2 (stereo not drawn)	?	-5%	-2	-9%
COc1ccc(OCC2(C)COc3ccc(C(=O)N4CCN(C)C(=O)C4)cc3N2)cc1 (stereo not drawn)	i	9%[87.6 µM]	-8	4%[87.6 µM]
COc1cccc(-c2[nH]nc3c2C(c2ccccc2F)C(C#N)=C(N)O3)c1 (stereo not drawn)	i	nt	nt	nt
O=C(O)CCCC(=O)N[C@H]1CO[C@H]2[C@@H]1OC[C@@H]2Nc1nccc(-c2ccc3c(c2)OCO3)n1	28µM*	0%	0	?
CC(Oc1cccc(Cl)c1)C(=O)NCCc1ccccn1 (stereo not drawn)	i	nt	nt	nt
O=S(=O)(Nc1ncnc2sc3c(c12)CCC3)c1cc(F)ccc1F	i	nt	nt	nt
COc1ccc(-c2ccnc(N[C@H]3CO[C@H]4[C@@H]3OC[C@@H]4NC(=O)N3CCOCC3)n2)cc1	?	4%	-12	-13%
COc1ccccc1-c1ccc(CN2CCC(NC(=O)c3cccnc3)C2)cc1 (stereo not drawn)	nt	nt	-2	nt
CN(C)C[C@@H]1CN(c2ccccn2)C[C@H]1NC(=O)NC(C)(C)C	32µM*	-14%	4	26%
